Experimental findings from ChEMBL document CHEMBL2218924, “A broad activity screen in support of a chemogenomic map for kinase signalling research and drug discovery” (Biochem J, 2013) are described below.

Assay [1] deals with T1, Mitogen-activated protein kinase kinase kinase 5 (Homo sapiens) (UniProt Q99683).
T1 sequence (whole entry): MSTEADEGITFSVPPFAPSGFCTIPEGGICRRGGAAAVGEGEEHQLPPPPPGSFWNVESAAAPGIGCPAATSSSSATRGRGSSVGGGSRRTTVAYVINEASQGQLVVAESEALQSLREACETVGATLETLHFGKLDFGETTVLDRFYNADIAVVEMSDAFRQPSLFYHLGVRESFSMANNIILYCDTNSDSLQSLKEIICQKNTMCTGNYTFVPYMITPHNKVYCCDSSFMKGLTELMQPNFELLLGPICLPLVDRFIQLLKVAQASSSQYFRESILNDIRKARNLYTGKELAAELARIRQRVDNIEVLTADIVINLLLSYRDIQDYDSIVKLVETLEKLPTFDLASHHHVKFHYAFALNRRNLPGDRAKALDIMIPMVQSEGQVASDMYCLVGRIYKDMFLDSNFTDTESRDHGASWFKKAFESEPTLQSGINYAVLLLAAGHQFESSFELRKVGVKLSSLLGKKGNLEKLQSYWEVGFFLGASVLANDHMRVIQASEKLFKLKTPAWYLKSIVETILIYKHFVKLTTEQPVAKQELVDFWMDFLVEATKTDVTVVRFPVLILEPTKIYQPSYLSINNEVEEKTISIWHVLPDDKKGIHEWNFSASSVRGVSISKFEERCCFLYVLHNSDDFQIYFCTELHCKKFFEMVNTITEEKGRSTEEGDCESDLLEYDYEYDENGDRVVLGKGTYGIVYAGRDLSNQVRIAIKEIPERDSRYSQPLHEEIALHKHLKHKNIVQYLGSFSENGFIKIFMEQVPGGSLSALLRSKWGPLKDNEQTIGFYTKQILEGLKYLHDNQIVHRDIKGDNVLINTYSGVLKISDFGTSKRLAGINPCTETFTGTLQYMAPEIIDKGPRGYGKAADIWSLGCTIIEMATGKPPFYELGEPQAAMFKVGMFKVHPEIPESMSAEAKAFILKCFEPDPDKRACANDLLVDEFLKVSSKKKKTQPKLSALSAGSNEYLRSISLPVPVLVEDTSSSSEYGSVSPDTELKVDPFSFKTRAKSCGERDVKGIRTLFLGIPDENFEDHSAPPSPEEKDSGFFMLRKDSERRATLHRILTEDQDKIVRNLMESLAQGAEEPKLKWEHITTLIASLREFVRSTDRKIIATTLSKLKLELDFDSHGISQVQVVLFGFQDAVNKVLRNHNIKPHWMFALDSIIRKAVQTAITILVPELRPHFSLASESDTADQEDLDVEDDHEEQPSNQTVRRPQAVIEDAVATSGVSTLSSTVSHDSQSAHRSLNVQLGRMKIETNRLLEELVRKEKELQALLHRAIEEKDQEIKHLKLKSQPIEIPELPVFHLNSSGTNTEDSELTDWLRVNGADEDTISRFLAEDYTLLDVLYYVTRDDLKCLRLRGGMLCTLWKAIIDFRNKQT
The following applies: at 10 µM.

The target in assay [2] is Tyrosine-protein kinase ABL1 (Homo sapiens) (UniProt P00519). The following applies: at 1 µM.
Tyrosine-protein kinase ABL1 (Homo sapiens), sequence (P00519 whole entry): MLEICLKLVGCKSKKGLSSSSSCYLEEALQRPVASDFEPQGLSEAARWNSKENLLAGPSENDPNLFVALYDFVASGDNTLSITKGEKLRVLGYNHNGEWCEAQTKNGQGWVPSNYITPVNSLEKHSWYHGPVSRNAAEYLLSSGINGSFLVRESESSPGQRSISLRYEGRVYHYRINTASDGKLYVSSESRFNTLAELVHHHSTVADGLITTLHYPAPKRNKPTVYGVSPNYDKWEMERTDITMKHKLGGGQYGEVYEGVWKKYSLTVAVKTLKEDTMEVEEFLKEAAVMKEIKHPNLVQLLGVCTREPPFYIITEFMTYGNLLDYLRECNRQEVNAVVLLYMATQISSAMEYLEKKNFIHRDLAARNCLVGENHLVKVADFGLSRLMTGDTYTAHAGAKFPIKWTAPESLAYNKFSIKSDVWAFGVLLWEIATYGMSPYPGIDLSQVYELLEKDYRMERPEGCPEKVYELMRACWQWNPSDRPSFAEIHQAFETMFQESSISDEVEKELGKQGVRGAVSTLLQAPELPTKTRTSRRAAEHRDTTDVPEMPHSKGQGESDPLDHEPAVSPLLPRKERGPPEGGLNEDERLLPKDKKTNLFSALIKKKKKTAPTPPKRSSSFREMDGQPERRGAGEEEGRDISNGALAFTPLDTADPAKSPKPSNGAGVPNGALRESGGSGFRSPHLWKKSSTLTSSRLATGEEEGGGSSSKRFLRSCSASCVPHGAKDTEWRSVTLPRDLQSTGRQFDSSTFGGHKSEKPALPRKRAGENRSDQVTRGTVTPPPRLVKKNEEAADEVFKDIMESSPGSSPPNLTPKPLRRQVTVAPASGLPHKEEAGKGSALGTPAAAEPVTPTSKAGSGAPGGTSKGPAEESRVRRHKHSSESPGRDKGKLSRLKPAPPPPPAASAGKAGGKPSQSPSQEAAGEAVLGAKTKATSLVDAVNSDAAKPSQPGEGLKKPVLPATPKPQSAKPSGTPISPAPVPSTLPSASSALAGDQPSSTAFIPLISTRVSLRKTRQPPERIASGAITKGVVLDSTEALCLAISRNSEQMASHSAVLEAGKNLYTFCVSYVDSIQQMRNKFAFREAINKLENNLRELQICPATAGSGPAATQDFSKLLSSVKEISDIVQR
Assay [3] shares this target. The following applies: at 10 µM.
In assay [4] the target is Tyrosine-protein kinase ABL2 (Homo sapiens) (UniProt P42684). The following applies: at 1 µM.
Tyrosine-protein kinase ABL2 (Homo sapiens), sequence (P42684 whole entry): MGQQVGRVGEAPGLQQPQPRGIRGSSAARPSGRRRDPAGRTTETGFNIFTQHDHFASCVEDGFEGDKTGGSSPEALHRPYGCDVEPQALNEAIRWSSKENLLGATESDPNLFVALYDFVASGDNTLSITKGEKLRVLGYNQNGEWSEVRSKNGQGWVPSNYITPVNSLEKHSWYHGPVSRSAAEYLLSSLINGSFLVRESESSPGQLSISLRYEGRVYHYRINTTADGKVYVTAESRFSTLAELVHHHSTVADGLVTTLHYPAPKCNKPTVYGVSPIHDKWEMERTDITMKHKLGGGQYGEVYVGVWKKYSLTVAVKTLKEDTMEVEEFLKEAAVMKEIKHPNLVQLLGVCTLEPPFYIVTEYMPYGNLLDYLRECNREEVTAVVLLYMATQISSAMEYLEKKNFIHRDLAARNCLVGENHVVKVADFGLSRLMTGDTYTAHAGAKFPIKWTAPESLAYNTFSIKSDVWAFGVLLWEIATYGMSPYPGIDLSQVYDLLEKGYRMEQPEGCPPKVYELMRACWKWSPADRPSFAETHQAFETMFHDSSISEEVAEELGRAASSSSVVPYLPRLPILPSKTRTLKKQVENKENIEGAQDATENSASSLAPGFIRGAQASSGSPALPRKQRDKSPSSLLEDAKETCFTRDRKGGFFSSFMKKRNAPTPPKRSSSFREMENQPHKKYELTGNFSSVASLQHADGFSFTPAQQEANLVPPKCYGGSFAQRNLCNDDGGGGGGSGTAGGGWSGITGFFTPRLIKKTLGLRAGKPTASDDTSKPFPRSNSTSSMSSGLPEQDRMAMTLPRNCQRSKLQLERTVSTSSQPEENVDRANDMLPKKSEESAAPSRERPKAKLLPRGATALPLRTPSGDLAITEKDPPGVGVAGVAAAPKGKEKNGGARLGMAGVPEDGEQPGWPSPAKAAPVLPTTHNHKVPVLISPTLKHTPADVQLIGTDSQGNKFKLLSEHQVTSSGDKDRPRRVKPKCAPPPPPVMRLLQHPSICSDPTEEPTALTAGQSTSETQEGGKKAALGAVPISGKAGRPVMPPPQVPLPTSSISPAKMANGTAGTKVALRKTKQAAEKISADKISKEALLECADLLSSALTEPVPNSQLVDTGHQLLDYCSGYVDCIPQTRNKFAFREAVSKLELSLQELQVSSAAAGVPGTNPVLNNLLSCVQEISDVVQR
The target is the same in assay [5]. The following applies: at 10 µM.
The target in assay [6] is T2, Aurora kinase A (Homo sapiens) (UniProt O14965).
T2 sequence (whole entry): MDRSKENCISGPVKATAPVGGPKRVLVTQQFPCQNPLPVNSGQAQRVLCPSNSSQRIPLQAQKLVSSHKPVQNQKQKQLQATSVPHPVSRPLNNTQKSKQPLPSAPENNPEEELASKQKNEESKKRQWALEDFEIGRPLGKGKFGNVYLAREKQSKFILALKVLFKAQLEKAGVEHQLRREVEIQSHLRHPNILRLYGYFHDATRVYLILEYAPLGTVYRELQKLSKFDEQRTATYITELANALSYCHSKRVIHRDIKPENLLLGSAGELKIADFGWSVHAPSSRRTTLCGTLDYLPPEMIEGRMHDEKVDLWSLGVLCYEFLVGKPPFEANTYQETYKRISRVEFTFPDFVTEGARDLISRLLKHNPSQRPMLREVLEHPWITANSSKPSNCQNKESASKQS
The following applies: at 1 µM.

In assay [7] the target is T2, Aurora kinase A (Homo sapiens). The following applies: at 10 µM.
Assay [8] has as its target Aurora kinase B (Homo sapiens) (UniProt Q96GD4). The following applies: at 1 µM.
Assay [9] shares this target. The following applies: at 10 µM.
In assay [10] the target is T3, Aurora kinase C (Homo sapiens) (UniProt Q9UQB9).
T3 sequence (whole entry): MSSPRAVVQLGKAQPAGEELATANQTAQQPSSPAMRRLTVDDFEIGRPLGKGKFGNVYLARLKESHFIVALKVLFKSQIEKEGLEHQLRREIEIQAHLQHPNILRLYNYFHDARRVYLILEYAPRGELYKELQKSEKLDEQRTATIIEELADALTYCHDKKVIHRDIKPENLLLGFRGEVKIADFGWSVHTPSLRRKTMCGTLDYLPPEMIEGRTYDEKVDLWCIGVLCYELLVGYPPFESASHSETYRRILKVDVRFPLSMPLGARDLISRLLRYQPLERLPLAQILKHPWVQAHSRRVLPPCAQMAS
The following applies: at 1 µM.

For assay [11], the target named is T3, Aurora kinase C (Homo sapiens). The following applies: at 10 µM.
Assay [12] deals with Tyrosine-protein kinase receptor UFO (Homo sapiens) (UniProt P30530). The following applies: at 1 µM.
The target is the same in assay [13]. The following applies: at 10 µM.
Assay [14] deals with Tyrosine-protein kinase BTK (Homo sapiens) (UniProt Q06187). The following applies: at 1 µM.
Tyrosine-protein kinase BTK (Homo sapiens), sequence (Q06187 whole entry): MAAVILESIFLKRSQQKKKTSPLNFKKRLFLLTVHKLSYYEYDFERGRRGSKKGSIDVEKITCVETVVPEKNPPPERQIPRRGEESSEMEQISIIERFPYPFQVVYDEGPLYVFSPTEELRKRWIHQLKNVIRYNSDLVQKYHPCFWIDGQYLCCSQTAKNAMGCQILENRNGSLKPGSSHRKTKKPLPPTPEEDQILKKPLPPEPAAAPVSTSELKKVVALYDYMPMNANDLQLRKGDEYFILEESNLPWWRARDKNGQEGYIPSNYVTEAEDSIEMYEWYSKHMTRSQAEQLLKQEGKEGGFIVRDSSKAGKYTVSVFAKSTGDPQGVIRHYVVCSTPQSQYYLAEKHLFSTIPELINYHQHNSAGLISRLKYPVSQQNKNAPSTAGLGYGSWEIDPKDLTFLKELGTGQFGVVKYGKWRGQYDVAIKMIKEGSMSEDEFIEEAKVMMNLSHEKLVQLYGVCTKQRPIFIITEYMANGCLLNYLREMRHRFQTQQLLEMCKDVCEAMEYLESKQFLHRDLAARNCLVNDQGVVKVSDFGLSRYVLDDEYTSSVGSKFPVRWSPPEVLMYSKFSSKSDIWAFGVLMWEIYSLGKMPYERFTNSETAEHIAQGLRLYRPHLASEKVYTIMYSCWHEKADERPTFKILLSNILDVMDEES
Assay [15] has the same target. The following applies: at 10 µM.
The target of assay [16] is Tyrosine-protein kinase Blk (Homo sapiens) (UniProt P51451). The following applies: at 1 µM.
Tyrosine-protein kinase Blk (Homo sapiens), sequence (P51451 2-505 limits assumed): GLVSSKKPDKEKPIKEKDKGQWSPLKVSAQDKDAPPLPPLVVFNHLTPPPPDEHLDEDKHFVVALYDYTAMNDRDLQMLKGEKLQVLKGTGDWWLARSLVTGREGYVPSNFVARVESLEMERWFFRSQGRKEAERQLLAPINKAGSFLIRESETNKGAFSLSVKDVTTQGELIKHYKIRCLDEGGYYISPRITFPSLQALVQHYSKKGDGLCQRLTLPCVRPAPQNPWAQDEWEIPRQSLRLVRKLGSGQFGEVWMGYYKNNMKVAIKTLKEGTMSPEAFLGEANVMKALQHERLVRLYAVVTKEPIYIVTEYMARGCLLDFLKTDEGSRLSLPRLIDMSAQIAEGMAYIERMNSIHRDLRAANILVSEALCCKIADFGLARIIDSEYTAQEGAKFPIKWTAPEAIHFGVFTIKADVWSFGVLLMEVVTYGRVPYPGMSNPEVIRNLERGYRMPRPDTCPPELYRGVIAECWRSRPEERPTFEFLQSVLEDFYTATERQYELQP
Assay [17] shares this target. The following applies: at 10 µM.
In assay [18] the target is Protein-tyrosine kinase 6 (Homo sapiens) (UniProt Q13882). The following applies: at 1 µM.
Protein-tyrosine kinase 6 (Homo sapiens), sequence (Q13882 whole entry, looked up): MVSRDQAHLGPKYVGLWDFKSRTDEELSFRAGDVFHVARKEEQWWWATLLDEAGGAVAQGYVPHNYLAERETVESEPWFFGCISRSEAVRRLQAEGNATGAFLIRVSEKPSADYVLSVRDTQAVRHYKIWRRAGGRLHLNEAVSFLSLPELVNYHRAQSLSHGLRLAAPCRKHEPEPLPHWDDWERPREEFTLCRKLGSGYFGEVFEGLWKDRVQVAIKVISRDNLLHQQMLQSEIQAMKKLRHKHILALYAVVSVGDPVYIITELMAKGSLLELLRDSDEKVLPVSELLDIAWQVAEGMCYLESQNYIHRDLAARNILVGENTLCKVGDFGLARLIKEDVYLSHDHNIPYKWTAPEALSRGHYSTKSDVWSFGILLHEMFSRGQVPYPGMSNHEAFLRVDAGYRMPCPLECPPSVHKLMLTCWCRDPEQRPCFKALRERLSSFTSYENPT
For assay [19] the target is unchanged. The following applies: at 10 µM.

Aurora kinase B (Homo sapiens), sequence (Q96GD4 whole entry): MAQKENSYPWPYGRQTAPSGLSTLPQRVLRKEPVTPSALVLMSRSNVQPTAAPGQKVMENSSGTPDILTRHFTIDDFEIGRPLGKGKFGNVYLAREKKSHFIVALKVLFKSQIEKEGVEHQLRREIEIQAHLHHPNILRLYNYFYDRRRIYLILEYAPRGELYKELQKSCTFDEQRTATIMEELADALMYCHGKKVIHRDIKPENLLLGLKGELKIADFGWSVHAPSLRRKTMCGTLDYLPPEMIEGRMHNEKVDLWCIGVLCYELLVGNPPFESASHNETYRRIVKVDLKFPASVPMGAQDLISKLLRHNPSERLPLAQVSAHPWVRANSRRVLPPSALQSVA

Consider `CC(C)c1nn(-c2c(Cl)cccc2Cl)c2nc(Cc3ccc(OCCO)cc3)[nH]c(=O)c12`, for which the residual activity is 90% in assay [1]; 97% in assay [2]; 80% in [3]; 89% in assay [4]; 64% in assay [5]; 83% in assay [6]. In addition, the residual activity in assay [7] was 82%; in [8], 69%; in assay [9], 58%; in assay [10], 85%; in assay [11] it was 90%; in assay [12], 90%. For the same molecule, the residual activity in assay [13] stood at 87%; in assay [14], 87%; in assay [15], 97%; in assay [16], 92%; in assay [17], 76%.
With `COc1cc2nccc(Oc3ccc(NC(=S)NC(=O)c4ccccc4C)cc3)c2cc1OC`, the residual activity in [1] came to 77%; in assay [2], 22%; in [3], 9%; in [4] it was 50%; in assay [5], 18%; in assay [6], 0%. Further, the residual activity was 1% in [7]; 2% in assay [8]; -1% in assay [9]; 13% in assay [10]; 1% in assay [11]; 11% in assay [12]. Further, the residual activity in assay [13] came to 8%; in [18] it was 22%; in assay [19], 11%; in assay [14], 17%; in assay [15], 2%; in assay [16], 0%. The residual activity in assay [17] was 0%.
Take `CCCCc1c(-c2ccc(O)cc2)[nH]c2nccnc12`: the residual activity in [1] was determined as 83%; in [2] it was 81%; in assay [3], 44%; in assay [4], 75%; in assay [5], 60%; in assay [6] it was 6%. Further, the residual activity in [7] amounted to 20%; in assay [8], 2%; in assay [9], 0%; in [10], 50%; in assay [11], 49%; in [12] it was 92%. Moreover, the residual activity in [13] was determined as 75%; in assay [18], 31%; in assay [19] it was 29%; in assay [14], 33%; in assay [15], 10%; in assay [16] it was 73%. In [17], the residual activity was 50%.
For `O=C(c1ccccc1)c1ccc(N2CCOCC2)cc1O`, the residual activity in assay [1] amounted to 95%; in [2], 94%; in assay [3] it was 82%; in assay [4] it was 98%; in assay [5], 98%; in assay [6], 77%. For the same molecule, the residual activity came to 91% in [7]; 86% in [8]; 65% in assay [9]; 64% in assay [10]; 78% in assay [11]; 86% in [12]. Moreover, the residual activity in assay [13] stood at 72%; in assay [15] it was 116%; in [16] it was 95%; in [17] it was 81%.
As for `CCN(CC)CCNC(=O)c1c(C)[nH]c(/C=C2\C(=O)Nc3ccc(Cl)cc32)c1C`, the residual activity in assay [1] worked out at 43%; in [2], 23%; in assay [3] it was 0%; in [4] it was 47%; in [5] it was 7%; in assay [6] it was 47%. In addition, the residual activity stood at 30% in assay [7]; 7% in assay [8]; 1% in assay [9]; 38% in [10]; 5% in assay [11]; 9% in assay [12]. In addition, the residual activity in assay [13] was determined as 1%; in [18] it was 65%; in [19] it was 11%; in assay [16], 1%; in assay [17], 0%.
